Reference: PubChem BioAssay AID2314 (National Center for Advancing Translational Sciences (NCATS), 2010)
Values joined by “and” are separate entries in the source; they are usually repeats but may differ in a detail not shown here. Equal values may be shown once. In all, about 300,000 compounds went through this assay and about 37,000 (12%) were called active. Rule as the data show it: active = max response mostly above about 13% (no sharp cut-off); inactive = mostly below about 14%. The list comes from a sample in which actives are over-represented; it also holds similar structures and randomly drawn compounds.

Test: Cycloheximide Counterscreen for Small Molecule Inhibitors of Shiga Toxin; also: read at 38.3 µM for the half of the compounds with a filed dose; 0% is about no effect
Conditions: cell reporter, cycloheximide protein synthesis inhibition counterscreen; stronger effect = higher value

Row | Compound | max response
1 | CC(NC(=O)C1CCCN(S(=O)(=O)c2ccc(-n3cnnn3)cc2)C1)c1ccc(F)cc1 (stereo unspecified) | 1.89% (inactive)
2 | Cc1ccc(S(=O)(=O)Nc2ccc3ncccc3c2)cc1 | -2.27% (inactive)
3 | O=C1CSC(c2ccccc2)N1c1nc(-c2ccc(Cl)cc2Cl)cs1 (stereo unspecified) | -1.24% (inactive)
4 | CC(C)CC(CCc1ccccc1)OS(N)(=O)=O (stereo unspecified) | 2.53% (inactive)
5 | COc1ccc(N2CCN(C3CCCCC3NS(=O)(=O)c3ccccc3)CC2)cc1 (stereo unspecified) | -5.98% (inactive)
6 | Cc1cc(N)n2nc(-c3ccc(C(C)(C)C)cc3)cc2n1 | 46.8% (active)
7 | COc1ccc(CNC(=O)CN(Cc2ccccc2Cl)C(=O)c2csnn2)cc1 | -2.08% (inactive)
8 | COc1cc(C(=O)N2CCN(C)CC2)cc(OC)c1OC | -1.54% (inactive)
9 | CCOC(=O)[C@@H]1[C@H]2COc3cc(OC)ccc3[C@H]2N2C(=O)N(c3ccc(F)cc3)C(=O)[C@]12C | 0.485% (inactive)
10 | O=C(NC(=S)N1CCN(Cc2ccccc2)CC1)c1ccccc1 | 10.6% (inactive)
11 | COC(=O)C1[C@H]2SC(C)(C)C(C(=O)OC)N2C(=O)N1Cc1nc2ccccc2s1 (stereo partly specified) | 0.765% (inactive)
12 | Cc1ccc(-c2cc(C(=O)N/N=C/C=C/c3ccccc3)n[nH]2)o1 | -1.74% (inactive)
13 | CCCc1cc(=O)oc2c(C)c(OCC(=O)N3CCC(C(=O)O)CC3)ccc12 | -2.94% (inactive)
14 | COCCn1cnc2c1c(=O)n(CC(=O)NN)c(=O)n2Cc1ccccc1 | -14.6% (inactive)
15 | Oc1ccccc1CNc1ncc(Br)cc1Br | 19.8% (active)
16 | CCCCn1c(SCC(=O)N2CCOCC2)nc2c1c(=O)n(C)c(=O)n2C | -6.86% (inactive)
17 | COc1ccccc1C(=O)NC(CCSC)C(=O)NNC(=O)c1csc(N2CCOCC2)n1 (stereo unspecified) | -1.29% (inactive)
18 | Cc1cc2c(cc1S(=O)(=O)NCc1ccc(Cl)cc1)OCC(=O)N2 | 1.87% (inactive)
19 | COc1cccc(C(=O)N2CCC(n3nccc3NC(=O)C3CCOC3)CC2)c1 (stereo unspecified) | 2.44% (inactive)
20 | CC(C)(C)NC(=O)c1cccc(NC(=O)Cc2ccc(Br)cc2)c1 | -3.99% (inactive)
21 | O=C(NC1CCCC1)c1cc(-c2ccccc2)on1 | 30.6% (active)
22 | COc1ccc(CN(C)C(=O)Cc2c[nH]c3ccccc23)c(OC)c1OC | -1.59% (inactive)
23 | CN(CC(=O)Nc1ccc(Cl)cc1)C(=O)CNC(=O)c1ccc2ccccc2c1 | 24.6% (active)

Row | Compound | max response
24 | COc1ccc(Cc2nnc(SCC(=O)Nc3ccc(C)c(C)c3)o2)cc1OC | -0.716% (inactive)
25 | N#CC1(C#N)C(C(=O)C23CC4CC(CC(C4)C2)C3)C12CCOCC2 (stereo unspecified) | 2.45% (inactive)
26 | CCCn1nc(C(=O)Nc2ccc3nc(C)sc3c2)c2ccccc2c1=O | 2.94% (inactive)
27 | O=C(O)CSc1nnc(-c2ccc3c(c2)OCO3)n1-c1ccccc1 | 12.9% (inactive)
28 | Cc1ccc(C2=Nc3c(ccc4ccccc34)C(c3ccncc3)=NN2)cc1 | 1.6% (inactive)
29 | Cc1cccc(S(=O)(=O)CC(=O)Nc2nc(-c3ccccc3)cs2)c1 | -5.29% (inactive)
30 | O=C(NCc1ccccc1)C(=O)NCC1OCCN1S(=O)(=O)c1ccc(Br)cc1 (stereo unspecified) | 9.31% (inactive)
31 | Cc1cccc(N2C(=O)NC(=O)/C(=C\c3cnn(-c4ccccc4)c3)C2=O)c1 | 25.1% (active)
32 | Cc1cccc(CSc2nnc(C)c(=O)n2N)c1 | -1.39% (inactive)
33 | O=C1/C(=C\c2cccnc2)CN(Cc2ccccc2)C/C1=C\c1cccnc1 | 7.45% (inactive)
34 | CCN(CC)CCN(C(=O)c1ccc(S(=O)(=O)N2CCOCC2)cc1)c1nc2cc3c(cc2s1)OCCO3 | 13.6% (active)
35 | CCN(CC)CCC(c1cc(OC)c(OC)c(OC)c1)c1c(OC)cc(OC)c2c(-c3ccccc3)cc(=O)oc12 (stereo unspecified) | -8.53% (inactive) and -14.6% (inactive)
36 | CC(C)=C(NC(=O)c1ccccc1)C(=O)N/N=C(\C)c1ccccc1O | 1.01% (inactive)
37 | CN(C)Cc1ccc(F)cc1Sc1cc(Cl)ccc1Cl | -1.42% (inactive)
38 | O=C(Nc1ccc(Cl)cc1)/C(=C1\CCCN1)[N+](=O)[O-] | 5.78% (inactive)
39 | Cc1ccc(N(C(=O)Cc2cccs2)C(C(=O)NCC2CCCO2)c2ccncc2)cc1 (stereo unspecified) | 30.3% (active)
40 | Cc1ccc(NC(=O)c2cc(-c3ccccc3O)n[nH]2)cc1C | 12% (inactive)
41 | CCC(C)(C)NC(=O)CN(C(=O)CCC(=O)Nc1nccs1)c1ccc2c(c1)OCO2 | -3.66% (inactive)
42 | Cc1cccc[n+]1CC(=O)c1ccccc1 | 0.405% (inactive)
43 | Cc1ccc(-c2nnc(Nc3ccc(C(=O)N(C)C)cc3)c3ccccc23)cc1S(N)(=O)=O | -2.16% (inactive)
44 | O=C(CN1C(=O)NC(Cc2ccccc2)(Cc2ccccc2)C1=O)NCC1CCCCC1 | -2.12% (inactive)
45 | COc1cc2c(C(=O)N(C)c3cc(Cl)ccc3OC)cn(C)c(=O)c2cc1OC | -3.47% (inactive)
46 | O=C(O)/C=C/C(=O)Nc1ccc(F)cc1F | 7.97% (inactive)

Row | Compound | max response
47 | c1ccc(-n2nnnc2NC2CCCCCC2)cc1 | -1.89% (inactive)
48 | CCOC(=O)N1CCN(C(=O)C2CCN(S(=O)(=O)c3cc(Cl)ccc3OCC)CC2)CC1 | 11.3% (inactive)
49 | Cc1ccc(Cl)cc1N1CCN(C(=O)c2cccc3c(=O)c(C)c(-c4ccccc4)oc23)CC1 | 3.64% (inactive)
50 | Cc1cc(-c2csc(N)n2)c(C)n1Cc1ccccc1 | 22.9% (active)
51 | Cc1cccc(-n2c(O)c(C=Nc3ccccc3N)c(=O)[nH]c2=O)c1 | 39.4% (active)
52 | COC(=O)Cc1cnc(NC(=O)CSc2nc(C(C)C)cc(=O)[nH]2)s1 | -1.1% (inactive)
53 | Cc1ccc(C)c(NC(CC(=O)c2ccccc2)C(=O)OCC(=O)c2cccs2)c1 (stereo unspecified) | -1.02% (inactive)
54 | COC(=O)CCC(=O)N1CCCC(CO)(Cc2ccccc2)C1 (stereo unspecified) | 32.1% (active)
55 | COc1ccc(CN(C)C(C)C(=O)NC2CCCc3ccccc32)cc1 (stereo unspecified) | 4.63% (inactive)
56 | CCc1ccc(C(=O)COC(=O)c2ccco2)cc1 | 42.3% (active)
57 | COc1cc(N=Cc2c(O)[nH]c3ccccc23)cc(OC)c1OC | 6.65% (inactive)
58 | COc1cccc(/C=N\NC(=O)C2=NNC(=O)C2C)c1O (stereo unspecified) | 32.5% (active)
59 | O=C(O)CCCCCCCCc1cn(CN2C(=O)c3ccccc3C2=O)nn1 | 1.15% (inactive)
60 | CN1CCN(c2ncc3c(n2)CC(c2ccccc2F)CC3=O)CC1 (stereo unspecified) | -2.88% (inactive)
61 | CSc1ccc(CCNC(=O)CS(=O)(=O)Cc2nc(-c3ccccc3F)oc2C)cc1 | -3.5% (inactive)
62 | CCCCCOC(=O)NCCOC(=O)Nc1ccc(C(=O)OCC)cc1 | -1.37% (inactive)
63 | COc1ccccc1-c1nnc(SCC(=O)Nc2ccccc2)o1 | 11.4% (active)
64 | COc1ccc(C2/C=C\CN(C(=O)c3ccc(C)cc3)C(Cc3ccccc3)C(=O)N2Cc2ccc(F)cc2)cc1 (stereo unspecified) | 2.85% (inactive)
65 | Cc1ccc(C(=O)NNC(=O)OC(C)(C)C)c(Cl)c1 | 23.3% (active)
66 | CCOC(=O)C(=CNc1cccc(C)n1)C(=O)OCC | 11.4% (inactive)
67 | O=C(O)CCCN1C(=O)c2ccccc2Sc2ncccc21 | -1.01% (inactive)
68 | Cc1ccc(-c2csc(NNC(=O)c3ccccc3)n2)cc1 | -2.93% (inactive)
69 | CCOC(=O)c1csc(CCNC(=O)c2oc3c(Cl)cc(C)cc3c2C)n1 | 29.8% (active)

Row | Compound | max response
70 | O=C(c1cc2ccccc2o1)N1CCN(c2cccc(C(F)(F)F)c2)CC1 | -3.72% (inactive)
71 | CC(Sc1nnc(COc2ccccc2)n1-c1ccccc1)C(=O)O (stereo unspecified) | -3.12% (inactive)
72 | Cc1c(S(=O)(=O)NC(C)c2ccccc2)c(=O)n(C)c(=O)n1C (stereo unspecified) | 1.11% (inactive)
73 | Clc1cccc(Cl)c1OCCOCCNCc1ccccc1 | 1.5% (inactive)
74 | CCc1ccc2[nH]c(=O)c(Cc3ccccc3)c(O)c2c1 | 0.407% (inactive)
75 | O=C(Cn1c(COc2ccccc2)nc2ccccc21)Nc1cc(Cl)c(Cl)cc1Cl | 6.88% (inactive)
76 | COc1ccccc1-n1c(=S)[nH]c2c(sc(=S)n2-c2ccc(C)cc2C)c1=O | 5.32% (inactive)
77 | O=C(NCc1ccccc1)c1ccc(S(=O)(=O)Nc2cccc(C(F)(F)F)c2)cc1 | 2.15% (inactive)
78 | COc1ccc(OC)c(S(=O)(=O)n2c([N+](=O)[O-])cnc2C)c1 | 1.29% (inactive)
79 | Cc1ccc2c(c1)C1CN(C)CCC1N2S(=O)(=O)c1ccc(Oc2ccc([N+](=O)[O-])cc2)cc1 (stereo unspecified) | -3.12% (inactive)
80 | Cc1cc(C(=O)OCC(=O)Nc2nnc(C(C)C)s2)c2ccccc2n1 | -2.56% (inactive)
81 | Cc1ccc(/C=N/NC(=O)CSc2ccccn2)o1 | 17.1% (inactive)
82 | Cc1nn(-c2ccccc2)c(=O)c2noc(C)c12 | -1.05% (inactive)
83 | COc1ccc(COC(=O)N/N=C(\C)CC(=O)Nc2ccc(Cl)cc2)cc1 | 12.4% (inactive)
84 | O=C(NCC1CCCO1)c1ccc2ccccc2n1 (stereo unspecified) | 29.9% (active)
85 | O=C(Nc1ccc(N2CCN(C(=O)c3ccccc3)CC2)c(Cl)c1)c1ncn[nH]1 | -0.606% (inactive)
86 | NNC(=O)CSc1nnc(-c2ccccc2)n1-c1ccccc1 | -4.61% (inactive)
87 | CC(C(=O)Nc1ccc(O)c(C(=O)O)c1)N1C(=O)/C(=C/c2cccs2)SC1=S (stereo unspecified) | -1.39% (inactive)
88 | O=CN1CCN(C(=O)c2ccc(Br)o2)CC1 | 1.29% (inactive)
89 | CCN(CC)c1ccc(/C=N/Nc2nc(C)cc(=O)[nH]2)cc1 | 1.51% (inactive)
90 | Cc1ccc(S(=O)(=O)Nc2nc3ccccc3s2)cc1[N+](=O)[O-] | -1.91% (inactive)
91 | O=C(CCc1ccc(S(=O)(=O)NC2CCCCC2)cc1)NCc1ccccc1 | -1.16% (inactive)
